Test results as given in PMC7862700, “An all-to-all approach to the identification of sequence-specific readers for epigenetic DNA modifications on cytosine”.

What was measured:
Experiment in all cases: DAPPL (digital affinity profiling via proximity ligation, sequencing); 10 mM Tris-HCl pH 7.5, 50 mM NaCl, 1 mM DTT, 4% glycerol, room temperature, 30 min; GST-TFs on glutathione beads, 16-mer random dsDNA library, 0.1% formaldehyde crosslink after washing; high values mean tight binding
[1] = target: T1, FEV (Homo sapiens, UniProt Q99581 1-238); conditions: protein: recombinant; tags: N-terminal GST; dsDNA, one strand shown
T1 sequence: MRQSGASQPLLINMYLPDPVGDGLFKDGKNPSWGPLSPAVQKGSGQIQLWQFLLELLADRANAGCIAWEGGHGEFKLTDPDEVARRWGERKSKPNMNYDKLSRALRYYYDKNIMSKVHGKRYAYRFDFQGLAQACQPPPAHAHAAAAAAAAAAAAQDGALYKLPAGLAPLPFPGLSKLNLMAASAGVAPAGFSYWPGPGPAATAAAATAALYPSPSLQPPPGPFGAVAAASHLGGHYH
Method in brief: (§1)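 The binding signal reported is, for every hexamer, its read frequency for a factor over its read frequency for the tag-only sample. Reads came from pools of yeast-expressed, GST-fused human transcription factors on glutathione beads, barcoded with DNA and mixed with that sample, which were incubated with 200 nmole of a random double-stranded 16-mer DNA library in Tris/NaCl/DTT/glycerol buffer at room temperature for 30 min. After washing, the pools were crosslinked with 0.1% formaldehyde, proximity-ligated with BsaI/T4 ligase for 1 h at 37 °C, PCR-amplified and sequenced on an Illumina NextSeq500.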

[2] = target: ETV5 (Homo sapiens, UniProt P41161 1-510); conditions: protein: recombinant; tags: N-terminal GST; dsDNA, one strand shown
ETV5, sequence (P41161 whole entry): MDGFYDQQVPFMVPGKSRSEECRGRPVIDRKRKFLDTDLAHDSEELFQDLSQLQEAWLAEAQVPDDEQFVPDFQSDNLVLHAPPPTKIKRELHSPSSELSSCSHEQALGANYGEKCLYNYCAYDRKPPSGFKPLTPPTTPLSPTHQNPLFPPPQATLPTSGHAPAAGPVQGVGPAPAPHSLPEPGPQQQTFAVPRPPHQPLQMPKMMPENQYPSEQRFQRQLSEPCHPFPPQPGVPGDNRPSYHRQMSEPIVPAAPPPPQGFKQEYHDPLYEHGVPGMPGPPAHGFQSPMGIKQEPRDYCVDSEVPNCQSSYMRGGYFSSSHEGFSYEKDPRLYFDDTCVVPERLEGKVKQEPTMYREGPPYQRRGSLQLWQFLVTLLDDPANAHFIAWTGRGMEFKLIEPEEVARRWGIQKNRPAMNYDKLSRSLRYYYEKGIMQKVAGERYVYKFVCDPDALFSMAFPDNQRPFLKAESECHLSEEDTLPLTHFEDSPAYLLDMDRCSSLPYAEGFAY
Method in brief: as §1

[3] = target: HSF1 (Homo sapiens, UniProt Q00613 1-529); conditions: protein: recombinant; tags: N-terminal GST; chain copies: 3; dsDNA, one strand shown
HSF1, sequence (Q00613 whole entry): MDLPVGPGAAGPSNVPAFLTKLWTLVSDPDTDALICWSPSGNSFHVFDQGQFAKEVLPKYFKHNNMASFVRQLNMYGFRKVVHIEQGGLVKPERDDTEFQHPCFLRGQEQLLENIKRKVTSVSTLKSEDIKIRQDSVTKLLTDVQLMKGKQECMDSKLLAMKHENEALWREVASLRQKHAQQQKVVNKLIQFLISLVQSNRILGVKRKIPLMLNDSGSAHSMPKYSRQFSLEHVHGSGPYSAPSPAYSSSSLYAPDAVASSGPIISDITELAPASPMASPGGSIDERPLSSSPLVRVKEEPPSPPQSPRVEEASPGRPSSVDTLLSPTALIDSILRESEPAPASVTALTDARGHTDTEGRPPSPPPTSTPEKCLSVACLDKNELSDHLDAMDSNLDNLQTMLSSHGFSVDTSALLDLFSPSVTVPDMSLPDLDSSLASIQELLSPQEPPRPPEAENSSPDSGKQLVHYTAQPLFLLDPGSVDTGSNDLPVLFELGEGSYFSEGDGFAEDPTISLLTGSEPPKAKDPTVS
Method in brief: as §1

[4] = target: T2, SPIC (Homo sapiens, UniProt Q8N5J4 1-248); conditions: protein: recombinant; tags: N-terminal GST; dsDNA, one strand shown
T2 sequence: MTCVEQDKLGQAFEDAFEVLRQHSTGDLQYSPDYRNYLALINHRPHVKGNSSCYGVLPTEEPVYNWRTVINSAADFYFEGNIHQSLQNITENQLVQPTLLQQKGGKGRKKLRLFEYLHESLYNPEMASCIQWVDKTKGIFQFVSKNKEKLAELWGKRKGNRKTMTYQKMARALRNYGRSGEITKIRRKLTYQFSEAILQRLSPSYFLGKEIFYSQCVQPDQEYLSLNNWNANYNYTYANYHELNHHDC
Method in brief: as §1

[5] = target: ELF4 (Homo sapiens, UniProt Q99607 1-663); conditions: protein: recombinant; tags: N-terminal GST; dsDNA, one strand shown
ELF4, sequence (Q99607 whole entry): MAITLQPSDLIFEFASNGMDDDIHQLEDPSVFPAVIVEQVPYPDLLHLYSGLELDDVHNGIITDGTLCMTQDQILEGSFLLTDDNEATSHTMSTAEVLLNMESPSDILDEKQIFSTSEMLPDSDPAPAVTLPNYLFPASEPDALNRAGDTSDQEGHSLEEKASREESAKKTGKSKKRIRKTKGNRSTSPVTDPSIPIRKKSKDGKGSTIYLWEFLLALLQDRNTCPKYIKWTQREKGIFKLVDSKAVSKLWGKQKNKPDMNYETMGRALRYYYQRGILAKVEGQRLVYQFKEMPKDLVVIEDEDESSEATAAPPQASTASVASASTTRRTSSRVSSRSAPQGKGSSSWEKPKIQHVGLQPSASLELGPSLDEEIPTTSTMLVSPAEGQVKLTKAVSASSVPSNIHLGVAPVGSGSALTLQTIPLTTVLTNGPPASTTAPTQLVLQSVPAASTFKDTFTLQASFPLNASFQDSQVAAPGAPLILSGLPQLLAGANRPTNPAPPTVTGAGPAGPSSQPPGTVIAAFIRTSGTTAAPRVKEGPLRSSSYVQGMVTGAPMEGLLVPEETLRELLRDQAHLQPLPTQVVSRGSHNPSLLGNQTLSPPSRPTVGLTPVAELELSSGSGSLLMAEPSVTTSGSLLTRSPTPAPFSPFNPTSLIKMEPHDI
Method in brief: as §1

[6] = target: T3, ELK4 (Homo sapiens, UniProt P28324-2 1-405); conditions: protein: recombinant; tags: N-terminal GST; dsDNA, one strand shown
T3 sequence: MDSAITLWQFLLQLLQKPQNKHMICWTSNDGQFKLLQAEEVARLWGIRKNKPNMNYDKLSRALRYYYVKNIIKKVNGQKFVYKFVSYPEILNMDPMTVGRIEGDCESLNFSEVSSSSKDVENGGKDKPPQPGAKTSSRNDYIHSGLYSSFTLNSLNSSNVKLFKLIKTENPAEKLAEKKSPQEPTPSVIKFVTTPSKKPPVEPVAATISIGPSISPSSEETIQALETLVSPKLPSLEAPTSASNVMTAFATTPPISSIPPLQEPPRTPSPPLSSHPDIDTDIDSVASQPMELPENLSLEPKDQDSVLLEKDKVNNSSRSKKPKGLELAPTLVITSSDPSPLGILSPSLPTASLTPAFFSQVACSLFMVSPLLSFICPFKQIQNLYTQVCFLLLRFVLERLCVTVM
Method in brief: as §1

[7] = target: T4, ELF3 (Homo sapiens, UniProt P78545 1-371); conditions: protein: recombinant; tags: N-terminal GST; dsDNA, one strand shown
T4 sequence: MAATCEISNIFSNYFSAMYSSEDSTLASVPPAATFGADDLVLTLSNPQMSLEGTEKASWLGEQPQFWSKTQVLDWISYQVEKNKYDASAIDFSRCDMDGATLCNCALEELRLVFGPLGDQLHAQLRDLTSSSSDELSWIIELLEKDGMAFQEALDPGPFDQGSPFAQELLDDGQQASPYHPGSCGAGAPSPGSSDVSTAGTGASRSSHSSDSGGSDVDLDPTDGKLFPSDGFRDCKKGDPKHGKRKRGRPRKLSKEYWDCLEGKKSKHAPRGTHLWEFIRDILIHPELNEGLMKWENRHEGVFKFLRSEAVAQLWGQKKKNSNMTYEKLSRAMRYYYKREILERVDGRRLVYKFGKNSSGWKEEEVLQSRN
Method in brief: as §1

[8] = target: CRX (Homo sapiens, UniProt O43186 1-299); conditions: protein: recombinant; tags: N-terminal GST; dsDNA, one strand shown
CRX, sequence (O43186 whole entry): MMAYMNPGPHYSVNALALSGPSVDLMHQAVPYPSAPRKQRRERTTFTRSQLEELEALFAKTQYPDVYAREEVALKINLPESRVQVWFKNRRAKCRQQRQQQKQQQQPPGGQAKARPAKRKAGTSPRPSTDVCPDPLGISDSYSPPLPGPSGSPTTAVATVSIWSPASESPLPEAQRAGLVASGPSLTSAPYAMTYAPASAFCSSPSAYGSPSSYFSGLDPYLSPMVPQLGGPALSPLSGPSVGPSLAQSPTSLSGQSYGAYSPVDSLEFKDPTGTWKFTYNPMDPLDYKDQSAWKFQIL
Method in brief: as §1

[9] = target: ETV1 (Homo sapiens, UniProt P50549 1-477); conditions: protein: recombinant; tags: N-terminal GST; dsDNA, one strand shown
ETV1, sequence (P50549 whole entry): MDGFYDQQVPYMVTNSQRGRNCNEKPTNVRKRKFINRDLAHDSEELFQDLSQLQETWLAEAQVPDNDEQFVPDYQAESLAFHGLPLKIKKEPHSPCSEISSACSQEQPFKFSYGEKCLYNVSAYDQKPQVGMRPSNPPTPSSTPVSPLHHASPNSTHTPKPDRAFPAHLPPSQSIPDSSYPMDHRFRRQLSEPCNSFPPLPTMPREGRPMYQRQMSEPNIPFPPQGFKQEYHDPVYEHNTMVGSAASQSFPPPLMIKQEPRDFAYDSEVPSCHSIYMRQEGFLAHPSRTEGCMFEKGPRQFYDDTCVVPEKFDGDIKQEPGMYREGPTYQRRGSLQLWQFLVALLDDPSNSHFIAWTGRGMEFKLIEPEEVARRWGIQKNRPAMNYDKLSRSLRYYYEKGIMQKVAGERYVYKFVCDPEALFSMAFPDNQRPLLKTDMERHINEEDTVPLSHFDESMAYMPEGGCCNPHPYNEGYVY
Method in brief: as §1

[10] = target: T5, ERF (Homo sapiens, UniProt P50548 1-548); conditions: protein: recombinant; tags: N-terminal GST; dsDNA, one strand shown
T5 sequence: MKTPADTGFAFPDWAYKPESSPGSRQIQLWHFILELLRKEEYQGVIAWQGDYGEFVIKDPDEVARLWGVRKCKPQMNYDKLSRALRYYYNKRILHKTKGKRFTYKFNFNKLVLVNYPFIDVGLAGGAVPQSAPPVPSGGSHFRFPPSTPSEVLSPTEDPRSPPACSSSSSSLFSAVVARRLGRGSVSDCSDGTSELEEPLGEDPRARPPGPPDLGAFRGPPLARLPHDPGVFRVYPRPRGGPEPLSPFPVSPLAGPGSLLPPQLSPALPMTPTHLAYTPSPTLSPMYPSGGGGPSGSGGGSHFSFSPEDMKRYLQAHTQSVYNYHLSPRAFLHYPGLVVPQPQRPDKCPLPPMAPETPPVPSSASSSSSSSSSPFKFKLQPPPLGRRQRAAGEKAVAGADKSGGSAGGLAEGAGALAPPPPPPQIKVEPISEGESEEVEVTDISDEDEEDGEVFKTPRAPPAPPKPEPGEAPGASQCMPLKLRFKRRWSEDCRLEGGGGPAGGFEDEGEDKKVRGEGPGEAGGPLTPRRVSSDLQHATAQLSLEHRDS
Method in brief: as §1

[11] = target: T6, ETV3L (Homo sapiens, UniProt Q6ZN32 1-361); conditions: protein: recombinant; tags: N-terminal GST; dsDNA, one strand shown
T6 sequence: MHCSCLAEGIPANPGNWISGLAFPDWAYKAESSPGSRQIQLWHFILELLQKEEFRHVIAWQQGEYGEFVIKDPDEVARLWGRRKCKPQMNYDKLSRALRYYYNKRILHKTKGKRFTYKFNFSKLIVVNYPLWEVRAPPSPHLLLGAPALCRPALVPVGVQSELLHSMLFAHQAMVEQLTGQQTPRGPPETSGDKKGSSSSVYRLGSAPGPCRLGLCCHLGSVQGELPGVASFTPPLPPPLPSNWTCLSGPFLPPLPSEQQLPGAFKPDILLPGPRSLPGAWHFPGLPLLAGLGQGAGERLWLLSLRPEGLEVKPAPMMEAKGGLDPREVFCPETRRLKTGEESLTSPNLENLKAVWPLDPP
Method in brief: as §1

[12] = target: T7, ETS2 (Homo sapiens, UniProt P15036 1-469); conditions: protein: recombinant; tags: N-terminal GST; dsDNA, one strand shown
T7 sequence: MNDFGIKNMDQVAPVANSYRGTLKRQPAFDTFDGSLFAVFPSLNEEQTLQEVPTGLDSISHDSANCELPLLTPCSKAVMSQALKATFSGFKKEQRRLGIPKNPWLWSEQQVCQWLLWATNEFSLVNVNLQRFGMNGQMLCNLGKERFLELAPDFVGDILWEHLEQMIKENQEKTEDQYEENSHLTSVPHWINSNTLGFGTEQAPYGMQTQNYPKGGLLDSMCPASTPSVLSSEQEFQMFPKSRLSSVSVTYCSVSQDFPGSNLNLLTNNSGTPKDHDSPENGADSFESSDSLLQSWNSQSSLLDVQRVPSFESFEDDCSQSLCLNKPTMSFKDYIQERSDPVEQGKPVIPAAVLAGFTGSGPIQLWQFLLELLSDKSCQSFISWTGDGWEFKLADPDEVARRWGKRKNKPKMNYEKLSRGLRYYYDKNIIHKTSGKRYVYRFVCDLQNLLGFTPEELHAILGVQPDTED
Method in brief: as §1

[13] = target: T8, SPDEF (Homo sapiens, UniProt O95238 1-335); conditions: protein: recombinant; tags: N-terminal GST; dsDNA, one strand shown
T8 sequence: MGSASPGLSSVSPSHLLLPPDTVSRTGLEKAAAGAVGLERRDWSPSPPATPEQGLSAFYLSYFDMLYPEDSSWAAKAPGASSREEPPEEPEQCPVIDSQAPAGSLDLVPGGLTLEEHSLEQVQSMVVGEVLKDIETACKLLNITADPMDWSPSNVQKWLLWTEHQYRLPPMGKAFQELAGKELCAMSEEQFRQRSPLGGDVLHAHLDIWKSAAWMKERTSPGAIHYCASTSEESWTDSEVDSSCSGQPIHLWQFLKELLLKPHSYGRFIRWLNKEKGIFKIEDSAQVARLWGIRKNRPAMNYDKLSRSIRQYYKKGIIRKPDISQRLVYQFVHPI
Method in brief: as §1

[14] = target: T9, ETV7 (Homo sapiens, UniProt Q9Y603 1-341); conditions: protein: recombinant; tags: N-terminal GST; dsDNA, one strand shown
T9 sequence: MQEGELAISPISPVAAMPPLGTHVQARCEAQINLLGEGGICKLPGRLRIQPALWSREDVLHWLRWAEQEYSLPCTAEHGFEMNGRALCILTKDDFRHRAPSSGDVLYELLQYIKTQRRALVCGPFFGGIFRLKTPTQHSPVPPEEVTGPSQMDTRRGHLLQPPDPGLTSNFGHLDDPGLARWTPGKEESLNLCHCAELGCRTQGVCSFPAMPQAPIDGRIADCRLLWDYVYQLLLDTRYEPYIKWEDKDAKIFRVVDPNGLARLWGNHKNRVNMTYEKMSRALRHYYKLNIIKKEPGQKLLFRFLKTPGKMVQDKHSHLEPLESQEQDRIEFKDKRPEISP
Method in brief: as §1

[15] = target: T10, ELF5 (Homo sapiens, UniProt Q9UKW6-2 1-255); conditions: protein: recombinant; tags: N-terminal GST; dsDNA, one strand shown
T10 sequence: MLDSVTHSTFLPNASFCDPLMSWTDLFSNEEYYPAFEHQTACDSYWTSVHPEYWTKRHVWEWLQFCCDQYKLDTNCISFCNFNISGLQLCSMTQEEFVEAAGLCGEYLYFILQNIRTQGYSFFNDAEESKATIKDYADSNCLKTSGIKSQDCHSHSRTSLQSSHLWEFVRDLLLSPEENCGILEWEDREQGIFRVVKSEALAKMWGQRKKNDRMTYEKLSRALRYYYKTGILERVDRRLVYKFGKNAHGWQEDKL
Method in brief: as §1

[16] = target: T11, ETV3 (Homo sapiens, UniProt P41162-2 1-143); conditions: protein: recombinant; tags: N-terminal GST; dsDNA, one strand shown
T11 sequence: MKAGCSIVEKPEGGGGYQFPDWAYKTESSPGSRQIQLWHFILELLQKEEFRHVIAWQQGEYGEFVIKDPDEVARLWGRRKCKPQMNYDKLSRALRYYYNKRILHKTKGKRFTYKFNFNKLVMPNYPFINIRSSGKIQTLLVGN
Method in brief: as §1

[17] = target: ETV6 (Homo sapiens, UniProt P41212 1-452); conditions: protein: recombinant; tags: N-terminal GST; dsDNA, one strand shown
ETV6, sequence (P41212 whole entry): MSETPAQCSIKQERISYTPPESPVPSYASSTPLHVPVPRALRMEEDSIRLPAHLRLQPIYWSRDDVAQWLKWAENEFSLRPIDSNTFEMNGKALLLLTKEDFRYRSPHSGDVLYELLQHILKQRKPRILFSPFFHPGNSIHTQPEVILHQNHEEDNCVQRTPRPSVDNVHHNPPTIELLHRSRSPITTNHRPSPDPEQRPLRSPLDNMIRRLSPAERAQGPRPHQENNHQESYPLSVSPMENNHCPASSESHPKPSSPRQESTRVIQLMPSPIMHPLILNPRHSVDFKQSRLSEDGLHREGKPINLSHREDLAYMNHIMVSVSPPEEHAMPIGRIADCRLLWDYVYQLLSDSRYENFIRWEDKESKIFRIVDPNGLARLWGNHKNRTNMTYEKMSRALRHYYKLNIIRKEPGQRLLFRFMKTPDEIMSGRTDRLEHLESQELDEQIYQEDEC
Method in brief: as §1

GTTTAT
binding signal [1]: 1.02 fold enrichment (6-mer frequency, TF over GST control) | binding signal [2]: 1.07 fold enrichment (6-mer frequency, TF over GST control) | binding signal [3]: 1.14 fold enrichment (6-mer frequency, TF over GST control) | binding signal [4]: 1.12 fold enrichment (6-mer frequency, TF over GST control) | binding signal [5]: 1.07 fold enrichment (6-mer frequency, TF over GST control) | binding signal [6]: 1.05 fold enrichment (6-mer frequency, TF over GST control) | binding signal [7]: 1.27 fold enrichment (6-mer frequency, TF over GST control) | binding signal [8]: 1.33 fold enrichment (6-mer frequency, TF over GST control) | binding signal [9]: 1.03 fold enrichment (6-mer frequency, TF over GST control) | binding signal [10]: 1.17 fold enrichment (6-mer frequency, TF over GST control) | binding signal [11]: 1.26 fold enrichment (6-mer frequency, TF over GST control) | binding signal [12]: 1.1 fold enrichment (6-mer frequency, TF over GST control) | binding signal [13]: 1.11 fold enrichment (6-mer frequency, TF over GST control) | binding signal [14]: 1.19 fold enrichment (6-mer frequency, TF over GST control) | binding signal [15]: 1.14 fold enrichment (6-mer frequency, TF over GST control) | binding signal [16]: 1.1 fold enrichment (6-mer frequency, TF over GST control) | binding signal [17]: 1.18 fold enrichment (6-mer frequency, TF over GST control)
